# Tb PYK inh: qHTS of Trypanosoma Brucei Inhibitors | pyruvate kinase (Trypanosoma brucei), Q57TT1 | Potency, µM (highest dose often 76.8 µM), for inactives: at the highest dose activity, negative = inhibition, actives largely listed as inhibitors | TbPYK enzyme, Kinase-Glo Plus ATP luminescence, 45 min | hit rate 0.12% among 410,000; also: potency is read from the fitted curve at half-maximal effect; % is scaled to controls: 0 for no effect and ±100 for the full control effect; nearly all actives have a fitted effect of over 50% in size
#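 TbPYK + substrate in 50 mM TEA pH 7.2, 100 mM KCl, 10 mM MgCl2, 0.05% BSA, 0.01% Tween-20; cpd pinned; ADP 130 uM final; 45 min RT; Kinase-Glo Plus 10 min; luminescence endpoint.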
# NS1 function inh: qHTS Assay for Inhibitors of Influenza NS1 Protein Function; Potency, µM (top dose mostly 46.1 µM), inactives show at the top dose activity, positive = more growth; hit rate 0.4% among 270,000; AID 2326, 2010; calls by dose curve; also: potency is read from the fitted curve at half-maximal effect; actives are rising curves; nearly all actives have a fitted effect of over 50% in size
#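 A cell-based growth assay was used: compounds that relieve NS1-induced slow growth of budding yeast raise OD600. Assay medium was yeast nitrogen base with ammonium sulphate and -URA supplement, pH 6.0, with 2% galactose.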
# LmPK inhibitor: qHTS Assay for Inhibitors of Leishmania Mexicana Pyruvate Kinase (LmPK); hit rate 0.37% among 290,000; Potency, µM (doses to about 57.5 µM), inactives show at the highest dose activity change, negative = inhibition, hits mostly inhibitors; purified LmPK, Kinase-Glo ATP luminescence, 1 h; AID 1721, 2009; Q27686; also: potency is read from the fitted curve at half-maximal effect; % is scaled to controls: 0 for no effect and ±100 for the full control effect
# Target sequence (Q27686 whole entry, looked up): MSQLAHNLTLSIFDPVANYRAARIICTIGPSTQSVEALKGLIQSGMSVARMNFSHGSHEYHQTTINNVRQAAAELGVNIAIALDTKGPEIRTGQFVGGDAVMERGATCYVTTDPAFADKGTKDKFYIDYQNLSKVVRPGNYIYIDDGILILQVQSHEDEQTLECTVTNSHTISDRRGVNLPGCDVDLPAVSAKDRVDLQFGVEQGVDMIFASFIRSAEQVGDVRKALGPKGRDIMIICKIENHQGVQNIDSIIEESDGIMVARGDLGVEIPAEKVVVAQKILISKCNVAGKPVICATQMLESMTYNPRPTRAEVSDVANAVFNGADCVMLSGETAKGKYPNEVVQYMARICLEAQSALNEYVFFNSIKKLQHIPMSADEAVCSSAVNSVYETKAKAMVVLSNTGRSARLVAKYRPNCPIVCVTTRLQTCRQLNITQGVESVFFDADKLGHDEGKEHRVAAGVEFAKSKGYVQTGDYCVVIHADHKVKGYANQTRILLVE
#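 ATP generated from ADP (0.1 mM) and PEP (0.5 mM) by 0.1 nM LmPK over 1 h at room temperature (pH 7.2 imidazole buffer) was detected by coupled luciferase luminescence. Values were normalized to uninhibited and no-enzyme wells.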
# SARS PLP yeast: qHTS of Yeast-based Assay for SARS-CoV PLP; S. cerevisiae expressing SARS-CoV PLpro, growth rescue; Potency, µM (doses to about 32.9 µM), for inactives: at the highest dose activity, positive = growth rescue, actives largely listed as activators; hit rate 0.19% among 330,000; calls by dose curve; also: potency is read from the fitted curve at half-maximal effect; 0% is about no effect; nearly all actives have a fitted effect of over 55% in size
# Shiga inhibitor: A qHTS for Small Molecule Inhibitors of Shiga Toxin | Vero cells, Shiga toxin protein synthesis inhibition reporter | inhibition, % at 38.7 µM | hit rate 9.2% among 290,000 | AID 2315, 2010; in the data active = inhibition mostly above about 28%, no sharp cut-off; inactive = mostly below about 43%; also: 0% is about no effect
# CHX counter: Cycloheximide Counterscreen for Small Molecule Inhibitors of Shiga Toxin | hit rate 12% among 300,000 | max response, % | cell reporter, cycloheximide protein synthesis inhibition counterscreen; in the data active = max response mostly above about 13%, no sharp cut-off; inactive = mostly below about 14%; also: read at 38.3 µM for the half of the compounds with a filed dose; 0% is about no effect
# The depositor's hits bear a star; ? = inconclusive; nt = not tested or not shown; + = active, no number. This excerpt belongs to a sample that is enriched for hits. Unless noted, calls follow the shape of the dose curve; as a rule, active = well fitted curve in the direction sought with a large enough effect; inconclusive = small, poorly fitted or top-dose-only effect, or another doubt; inactive = no such curve, though single readings can be large; an effect the other way counts as inactive or inconclusive.
SMILES,Tb PYK inh,NS1 function inh,LmPK inhibitor,SARS PLP yeast,Shiga inhibitor,CHX counter
COc1cc2c(cc1NC(=O)c1ccc3c(c1)OCO3)oc1ccccc12,1%,-12%,-10%,1%,92*,41*
CC1(C)OC2OC(COC(=O)c3ccccc3)C3OC(C)(C)OC3C2O1 (configuration not stated),-9%,-2%,-1%,7%,2,31*
Cc1cc(C)c2c(c1)c(C)cc1nnc(SCc3ccccc3C#N)n12,-12%,nt,nt,nt,nt,nt
O=C1OCc2ccc(NC(=O)c3ccccc3C(=O)O)cc21,3%,5%,-8%,-2%,58*,34*
COc1ccc(CN(C)C(=O)c2ccc3c(=O)n4c(nc3c2)CCC4)cc1,-10%,-13%,-8%,-4%,110*,44*
Cc1nc2ccc(NC(=O)c3cnc(Cl)c(Cl)c3)cc2s1,-1%,-9%,2%,-12%,71*,18*
CCn1nnc(NC(=O)c2cccnc2)n1,5%,13%,-1%,8%,5,-1
CN(CCCC1CCCC1)C(=O)c1cc(COc2ccc(F)cc2F)on1,11%,-8%,-6%,-2%,58*,22*
O=c1[nH]c2ccc(Cl)cc2c(O)c1-c1ccccc1,0%,-4%,-1%,1%,78*,27*
Cc1ccc(-n2c(-c3ccncc3)n[nH]c2=S)cc1,?,nt,16µM*,0%,168*,31*
COc1ccc(-c2cc(-c3c(O)c(OC)c4occc4c3OC)[nH]n2)cc1,0%,13%,-5%,-12%,79*,21*
Cc1cc(Cl)ccc1NC(=O)CN(c1ccccc1Br)S(C)(=O)=O,1%,nt,nt,nt,nt,nt
COc1ccccc1CNC(=O)CN1C(=O)CCn2nc(-c3ccccc3)cc21,3%,nt,nt,nt,nt,nt
CCCCN(C)CCNC(=O)c1cc2c(=O)n(C)c3ccccc3c2n1C,3%,nt,nt,nt,nt,nt
Cc1cc(Cl)ccc1NC(=O)C(=O)N/N=C/c1ccc2c(c1)OCO2,9%,13%,-2%,2%,-6,-4
O=C1OC(C(=O)Nc2ccccc2)Cc2ccccc21 (configuration not stated),-17%,nt,5%,1%,64*,41*
COCCNC(=S)N1CCC(C(=O)c2ccc3c(c2)OCCO3)CC1,-2%,nt,-4%,-2%,74,46*
O=C(Nc1ccc2c(c1)OCCO2)c1cccc2nc3ccccc3nc12,4%,14%,-1%,0%,14,1
Cc1ccc2cccc(NC(=O)c3ccc(-c4cc(Cl)ccc4Cl)o3)c2n1,-4%,nt,nt,nt,nt,nt
Cc1nc(NC(=O)c2ccccc2)sc1-c1csc(NCc2ccccc2)n1,3%,?,-1%,-8%,-6,19
COc1ccccc1C(=O)Nc1ccccc1SC(=O)c1ccccc1OC,7%,3%,-1%,-2%,72*,26*
CCOc1ccccc1C(=O)N(Cc1sccc1C)C1CCS(=O)(=O)C1 (configuration not stated),17%,4%,1%,0%,-5,-6
Fc1cccc(/C=N/Nc2ncnc3nc[nH]c23)c1,-16%,-2%,?,-13%,71*,83*
COc1ccc(Nc2nc(-c3ccc(OC)cc3)cs2)cc1,2%,nt,-4%,-1%,70*,63*
COc1cccc(NC(=O)C(=O)N/N=C(\C)CC(=O)Nc2ccc(NC(C)=O)cc2)c1,1%,-4%,-5%,-6%,84*,32*
SMILES,Tb PYK inh,NS1 function inh,LmPK inhibitor,SARS PLP yeast,Shiga inhibitor,CHX counter
O=C(c1cc(-c2ccc(Br)cc2)on1)N1CCc2ccccc2C1,3%,24%,-1%,2%,0,1
COc1ccc(OC)c(NC(=O)C2CCN(Cc3cnn(-c4ccccc4)c3-n3cccc3)CC2)c1,1%,-12%,12%,4%,-6,-1
COc1ccc(OC)c(-c2cc(C(=O)N3CCc4ccccc4C3)no2)c1,-7%,-47%,2%,-10%,-11,8
Fc1ccccc1COc1ccc(-c2nnn(Cc3ccccc3F)n2)cc1,-4%,0%,11%,12%,13,-1
Cc1ccc(-c2cc(-c3ccccc3Cl)[nH]n2)c(O)c1,0%,-88%,-3%,-10%,128*,51*
Cc1ccc(/C=C/C(=O)N2CCc3ccccc32)o1,20µM*,-9%,?,-19%,103*,50*
CC(=O)N1[C@H](C)C=C[C@]1(Cc1ccccc1)C(=O)O,0%,9%,-1%,?,-7,-3
NNc1nc(-c2ccccc2)nc2sc3c(c12)CCCC3,-5%,3%,-6%,-34%,109*,62*
Cc1ccc(Cl)cc1NC(=O)c1ocnc1C,-4%,-5%,3%,6%,-6,9
CCOc1ccc(Br)cc1S(=O)(=O)NC1CCCC1,2%,nt,nt,-5%,nt,nt
CSc1nc(O)c(/C=C2\C=Nc3ccccc32)[nH]1,1%,-18%,-14%,-3%,140*,62*
N#Cc1nc(COc2ccccc2F)oc1NCc1ccc(F)cc1,-5%,-18%,7%,-4%,64*,35*
CSCCC(NC(=O)COc1ccccc1)C(=O)NCC(C)(C)N1CCOCC1 (configuration not stated),-9%,nt,nt,nt,nt,nt
O=C(CSCc1ccccc1)Nc1ccc(F)cc1F,-1%,-5%,2%,-1%,49*,21*
O=[N+]([O-])c1ccc(N2CCOCC2)cc1SCc1ccco1,-13%,-2%,3%,23%,-5,9
COc1ccc(N2C(=O)CS(=O)(=O)C23C(=O)N(Cc2c(F)cccc2Cl)c2ccccc23)cc1 (configuration not stated),-4%,nt,nt,nt,nt,nt
O=C(CSc1nc2ccsc2c(=O)n1Cc1ccc(C(=O)O)cc1)NCc1ccco1,-2%,?,8%,20%,-15,-5
CC(=O)Nc1ccc(NC(=O)CC2SC(=O)N(CC(=O)c3ccccc3)C2=O)cc1 (configuration not stated),-10%,-11%,-2%,-3%,4,2
O=c1c(C=NCCN2CCNCC2)c(-c2ccccc2)[nH]n1-c1ccc([N+](=O)[O-])cc1,nt,-1%,1%,0%,19,10
CCOC(=O)N1CCN(C(=O)C[C@@H]2C[C@@]3(C(=O)OCC)CCCC=C3N(Cc3ccco3)C2=O)CC1,-12%,nt,nt,nt,nt,nt
CCCSCCCNC(=O)c1ccc2nc(Cc3ccccc3)oc2c1,-5%,nt,nt,nt,nt,nt
COc1ccc(OC(=O)c2c(C)nn(-c3ccccc3)c2C)cc1,1%,-45%,5%,-1%,70*,52*
CCc1ccc(CSc2nc(-c3ccccc3OC)nc3c2Cc2c(CO)cnc(C)c2O3)cc1,-3%,nt,nt,nt,nt,nt

# Bioassay records as filed in PubChem BioAssay.
